Experimental data: publication PMC5540273 (PLoS ONE, 2017)

How the values were obtained:
Details in all cases: concentration: 1 μM, replicates: in singlicate; n = 1
TSSK3 = test system: TSSK3
TTK = test system: TTK
TXK = test system: TXK
[1] = test system: TYK2(JH1domain-catalytic)
[2] = test system: TYK2(JH2domain-pseudokinase)
TYRO3 = test system: TYRO3
ULK1 = test system: ULK1
ULK2 = test system: ULK2
ULK3 = test system: ULK3
VEGFR2 = test system: T1, VEGFR2
T1 construct: gene KDR

VPS34 = test system: T2, VPS34
T2 construct: gene PIK3C3

VRK2 = test system: VRK2
WEE1 = test system: WEE1
WEE2 = test system: WEE2
WNK1 = test system: WNK1
WNK2 = test system: WNK2
WNK3 = test system: WNK3
WNK4 = test system: WNK4
YANK1 = test system: T3, YANK1
T3 construct: gene STK32A

YANK2 = test system: T4, YANK2
T4 construct: gene STK32B
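Further: KINOMEscan kinase panel screen.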

| Structure (SMILES) | %Inh (TSSK3) [%] | %Inh (TTK) [%] | %Inh (TXK) [%] | %Inh [1] [%] | %Inh [2] [%] | %Inh (TYRO3) [%] | %Inh (ULK1) [%] | %Inh (ULK2) [%] | %Inh (ULK3) [%] | %Inh (VEGFR2) [%] | %Inh (VPS34) [%] | %Inh (VRK2) [%] | %Inh (WEE1) [%] | %Inh (WEE2) [%] | %Inh (WNK1) [%] | %Inh (WNK2) [%] | %Inh (WNK3) [%] | %Inh (WNK4) [%] | %Inh (YANK1) [%] | %Inh (YANK2) [%] |
| --- | --- | --- | --- | --- | --- | --- | --- | --- | --- | --- | --- | --- | --- | --- | --- | --- | --- | --- | --- | --- |
| N#Cc1c(N2CCOCC2)sc(-c2ccn[nH]2)c1-c1ccc(Cl)cc1 | 0 | 19 | 0 | 14 | 20 | 0 | 8 | 15 | 20 | 11 | 86 | 35 | 0 | 0 | 0 | 4 | 14 | 34 | 0 | 0 |
| COc1cc2c(cc1OCCN1CCN(C)CC1)ncc1c3ccc(C#N)cc3[nH]c21 | 9 | 7 | 0 | 0 | 35 | 0 | 92.4 | 99.9 | 66 | 23 | 0 | 0 | 24 | 3 | 0 | 0 | 0 | 0 | 0 | 0 |
| Nc1nc(-c2ccc3c(N)n[nH]c3c2)cc(N2CCCC2)n1 [GSK2227430] | 17 | 11 | 0 | 0 | 46 | 0 | 0 | 0 | 2 | 0 | 0 | 0 | 35 | 0 | 0 | 0 | 8 | 0 | 0 | 0 |
| Cc1cn2c(=O)cc(N3CCOCC3)nc2n1Cc1cccc(Cl)c1Cl [GSK2334006] | 29 | 0 | 8 | 19 | 18 | 7 | 0 | 0 | 7 | 8 | 96.7 | 0 | 20 | 16 | 0 | 19 | 27 | 0 | 23 | 0 |
| O=c1cc(N2CCOCC2)nc2n(Cc3cccc(C(F)(F)F)c3)ccn12 [GSK2297543] | 15 | 12 | 0 | 0 | 0 | 0 | 0 | 0 | 9 | 13 | 93.9 | 0 | 6 | 10 | 2 | 0 | 19 | 22 | 0 | 0 |
| NS(=O)(=O)c1cccc(-c2ccc3ncc(N4CCOCC4)nc3c2)c1 [GSK1535721] | 6 | 6 | 0 | 0 | 31 | 0 | 0 | 0 | 2 | 10 | 87 | 8 | 5 | 8 | 0 | 0 | 24 | 16 | 2 | 3 |
| NS(=O)(=O)c1cccc(-c2ccc3nccc(-c4cccc(S(N)(=O)=O)c4)c3c2)c1 [GW867253] | 0 | 0 | 5 | 0 | 39 | 0 | 12 | 81 | 18 | 4 | 78 | 12 | 0 | 0 | 7 | 0 | 0 | 0 | 0 | 0 |
| Fc1ccc(-c2ncn(CCCN3CCOCC3)c2-c2cccnc2)cc1 [SB-211743] | 0 | 15 | 0 | 0 | 7 | 0 | 4 | 2 | 18 | 0 | 0 | 20 | 0 | 0 | 8 | 0 | 0 | 0 | 0 | 0 |
| CCc1nc(-c2cccc(C)c2)c(-c2ccnc(NCc3ccccc3)c2)s1 | 1 | 12 | 0 | 0 | 0 | 0 | 0 | 8 | 0 | 0 | 3 | 0 | 0 | 25 | 0 | 12 | 0 | 0 | 0 | 2 |
